These results are taken from PubChem BioAssay (NCATS).

The structures appear in SMILES notation. Results filed as inconclusive are left out. A call without a number means that no potency is given here. Calls of active or inactive are those of the source. The call rests on the fitted dose curve; in most records, active means well fitted inhibition curve with a large enough effect; inconclusive means small, poorly fitted or top-dose-only effect; inactive means no such curve, though single readings can be large or run the other way.
Potency means the concentration at half of the fitted maximal effect.

The subject of one assay is Zika virus NS2B-NS3 protease (unlinked complex). Kind of assay: Primary screen GU Rhodamine qHTS for Zika virus inhibitors: Unlinked NS2B-NS3 protease assay (AID 1347159). Further: nearly all actives have a fitted effect of over 60% in size. Particulars: Recombinant ZIKV NS2B-NS3 protease, Rhodamine110 substrate fluorescence; series mostly up to 107 µM. The essentials:
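In dose–response format, inhibition of unlinked protease (25 nM) was measured with 1.5 microM bis-peptide Rhodamine110 substrate. Aprotinin served as the intraplate control.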
For the compound `CNCCCC1(c2ccccc2)OC(C)(C)c2ccccc21` (stereo not drawn), the Potency entry is “inactive”.
For the compound `COc1ccccc1C(=O)Nc1cc2c(cc1N1CCCC1)n(C)c(=O)n2C`, the Potency result is “inactive”.
Regarding `Cc1ccc(-c2c(C(=O)CCl)n(CCCO)c3ncnc(N)c23)cc1`, the Potency result is “inactive”.
For `CCCN1CCC=C(c2cc(-c3ccc(C)cc3)no2)C1`, the Potency entry was “inactive”.
As to `COc1cc(OC)c2c(=O)[nH]c(-c3cc(C)c(OCCO)c(C)c3)nc2c1`, the Potency result is “inactive”.
Consider `Cc1nc(C#Cc2ccnc(Cl)c2)c(C)n1-c1ccc(OC(F)(F)F)cc1`, for which the Potency entry is “inactive”.
As for `O=c1[nH]c([C@@H]2CCCN2)nc2c1oc1ccc(Cl)cc12`, the Potency result was “inactive”.
`CC1=C2C[C@@]3(C)C(CCC[C@@H]3C)C(O)C2OC1=O` (stereo partly drawn): the Potency entry was “inactive”.
As to `CC(=O)C=C=C1C(C)(C)CC(O)CC1(C)O[C@@H]1O[C@H](CO[C@H]2OC[C@](O)(CO)[C@H]2O)[C@@H](O)[C@H](O)[C@H]1O` (stereo partly drawn), the Potency was 20 µM (active).
For the compound `Cn1cc(-c2cnn3c(N)c(Br)c([C@@H]4CCCNC4)nc23)cn1`, the Potency result was “inactive”.
For the compound `COc1ccc(OC)c(-c2ccc(NC(=O)c3ccncc3F)cc2)c1`, the Potency entry is “inactive”.
Still for that read-out and setting: the value for `Cn1ncc(Cl)c1-c1cc(C(=O)N[C@H](CN)Cc2cccc(F)c2)sc1Cl` was “inactive”; that for `N#Cc1ccc(COc2ccc(-c3cccc4nc(NC(=O)C5CC5)nn34)cc2)cn1` was “inactive”; that for `CCCOc1ccc(CCc2nc3cc(-c4c(C)noc4C)ccc3n2CCN2CCOCC2)cc1` was “inactive”.
Take `CCOC(=O)C1(CCOc2ccccc2)CCN(Cc2ccc(O)c(Cl)c2)CC1`: the Potency entry was “inactive”.
For `NC(=O)CCCSc1nc(N)nc(-c2c(Cl)cc3c4c(cccc24)COC3)n1`, the Potency result was “inactive”.
As for `CC(C)(C)[C@H](NC(=O)c1ccc(N)c(Cl)c1)C(=O)N1CCC[C@H]1C(=O)N[C@H](C#N)CC(=O)O`, the Potency result was “inactive”.
In the case of `CC(=O)O[C@@H]1C2=C(O)C(=O)[C@](C)(OC(C)=O)C(=O)C2=CO[C@@]12O[C@@H](C)CC[C@H]2OC(C)=O`, the Potency entry was “inactive”.
For `Oc1cccc(C2NC(=S)Nc3cccc(F)c32)c1` (stereo not drawn), the Potency result was “inactive”.
`Cc1[nH]c(/C=C2\C(=O)Nc3ccc(F)cc32)c(C)c1C(=O)NCCN1CCCC1`: the Potency result is “inactive”.
Still for that read-out and setting: the value for `C/C=C/C=C/c1cc2c(C=O)c(O)c(CC=C(C)C)cc2o1` was 12.6 µM (active).
The same measure, in the same setting: the value for `Cc1cc(-c2ncc(-c3cccnc3)cc2/C=C/c2ccccc2)cnc1-c1cccnc1` was “inactive”; that for `CCCn1ncc(CN2CCCC(C(=O)c3cccc(OC(C)C)c3)C2)c1C` (stereo not drawn) was “inactive”.
As to `C=C(C)C(=O)O[C@H]1[C@H]2C(=C)C(=O)O[C@@H]2C[C@@H](C)[C@@H]2O[C@@H]2C(=O)[C@](C)(O)[C@@H]1OC(=O)C(=C)C`, the Potency entry was “inactive”.
On to `COc1ccc(C#Cc2ccc(C(=O)N3CCC[C@@H](CO)C3)cc2)cc1`, for which the Potency result was “inactive”.
Same read-out and setting: the result for `Cc1nc(C(=O)N2CCC[C@H]2Cc2nnc(-c3ccccc3)o2)c(-c2ccccc2F)s1` reads “inactive”; that for `CC1(C)CCCC2(C)C1C(=O)C=C(C(=O)O)C2(O)C(=O)O` (stereo not drawn), “inactive”.
Consider `NC(N)=NC(=O)c1cnn(-c2cccc3ncccc23)c1C1CC1`, for which the Potency result is “inactive”.
`CNc1cccc(CCOc2ccc3c(c2)CN(CC(F)(F)F)C(=O)[C@H](CC(=O)O)C3)n1`: the Potency result is “inactive”.
Consider `Cc1ccc(CNc2ncnc3ccc(-c4ccc(CO)o4)cc23)o1`, for which the Potency result is “inactive”.
`Cc1c(C(=O)Nc2ccc(N3CCC(N4CCOCC4)CC3)c(C#N)c2)cnn1-c1ccc(Cl)cc1`: the Potency result is “inactive”.
Regarding `CCCNCCc1ccc(NS(=O)(=O)c2ccc(OC(F)(F)F)cc2)cc1`, the Potency entry was “inactive”.
As for `CCn1c(=O)n([C@H]2CCCN(c3nccc(-c4cc5ccccc5o4)n3)C2)c2ccccc21`, the Potency entry was “inactive”.
Same read-out and setting: the value for `COCC(=O)NC/C=C/c1ccc2ncnc(Nc3ccc(Oc4ccc(C)nc4)c(C)c3)c2c1` was “inactive”; that for `CN1CCN(c2ccc(OC(F)(F)F)c(Nc3ncc4c(n3)-c3c(c(C(N)=O)nn3CCO)CC4)c2)CC1` was “inactive”.
Consider `C=C1C(=O)O[C@@H]2C(OC(=O)/C(C)=C\C)/C(C)=C\C(=O)/C=C(\C)C[C@H](O)[C@@H]12` (stereo partly drawn), for which the Potency result is “inactive”.
For the compound `CCCCCCCCn1cc(CN(CC)CC)c2cc(-c3cnc(N)nc3)ccc21`, the Potency entry was “inactive”.
Take `N#CC(CCCN1CCC(O)(c2ccc(Cl)cc2)CC1)(c1ccccc1)c1ccccc1`: the Potency result is “inactive”.
On the same count and under the same terms, the result for `CC(=O)O[C@@H]1[C@@H](O)[C@H](O[C@@H]2[C@@H](O)[C@@H](O)[C@H](O[C@H]3[C@H](O[C@H]4[C@H](O[C@H]5CC[C@@]6(C)C(CC[C@]7(C)C6CC=C6[C@@H]8CC(C)(C)CC[C@]8(C(=O)O)CC[C@]67C)[C@]5(C)CO)O[C@H](CO)[C@@H](O)[C@@H]4O)OC[C@@H](O)[C@@H]3O)O[C@H]2C)OC[C@H]1O` (stereo partly drawn) reads “inactive”.

Another assay relates to Zika virus NS2B-NS3 protease (linked construct). Kind of assay: Primary screen NINDS Rhodamine qHTS for Zika virus inhibitors (AID 1347160). Further: nearly all actives have a fitted effect of over 55% in size. Conditions: purified NS2B-NS3 protease, Rhodamine110 substrate fluorescence; series mostly up to 57.1 µM. A digest of the protocol:
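Each compound, titrated, sat 15 min with 25 nM linked protease before 1.5 microM Rhodamine110 substrate went in. Fluorescence gain over the next 15 min, in pH 8.0 Tris with Tween 20, gave Hill-fitted curves.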
A general note: Quantitative high-throughput screening tests each substance at several concentrations.
Consider `CNCCCC1(c2ccccc2)OC(C)(C)c2ccccc21` (stereo not drawn), for which the Potency entry was “inactive”.
For the compound `COc1ccccc1C(=O)Nc1cc2c(cc1N1CCCC1)n(C)c(=O)n2C`, the Potency entry was “inactive”.
For `Cc1ccc(-c2c(C(=O)CCl)n(CCCO)c3ncnc(N)c23)cc1`, the Potency result was “inactive”.
Take `CCCN1CCC=C(c2cc(-c3ccc(C)cc3)no2)C1`: the Potency entry is “inactive”.
`COc1cc(OC)c2c(=O)[nH]c(-c3cc(C)c(OCCO)c(C)c3)nc2c1`: the Potency result was “inactive”.
As for `Cc1nc(C#Cc2ccnc(Cl)c2)c(C)n1-c1ccc(OC(F)(F)F)cc1`, the Potency entry was “inactive”.
For `O=c1[nH]c([C@@H]2CCCN2)nc2c1oc1ccc(Cl)cc12`, the Potency entry is “inactive”.
Consider `CC1=C2C[C@@]3(C)C(CCC[C@@H]3C)C(O)C2OC1=O` (stereo partly drawn), for which the Potency result is “inactive”.
As for `CC(=O)C=C=C1C(C)(C)CC(O)CC1(C)O[C@@H]1O[C@H](CO[C@H]2OC[C@](O)(CO)[C@H]2O)[C@@H](O)[C@H](O)[C@H]1O` (stereo partly drawn), the Potency is 11.2 µM (active).
Still for that read-out and setting: the value for `Cn1cc(-c2cnn3c(N)c(Br)c([C@@H]4CCCNC4)nc23)cn1` was “inactive”; that for `COc1ccc(OC)c(-c2ccc(NC(=O)c3ccncc3F)cc2)c1` was “inactive”.
With `Cn1ncc(Cl)c1-c1cc(C(=O)N[C@H](CN)Cc2cccc(F)c2)sc1Cl`, the Potency entry was “inactive”.
On the same count and under the same terms, the result for `N#Cc1ccc(COc2ccc(-c3cccc4nc(NC(=O)C5CC5)nn34)cc2)cn1` reads “inactive”; that for `CCCOc1ccc(CCc2nc3cc(-c4c(C)noc4C)ccc3n2CCN2CCOCC2)cc1`, “inactive”; that for `CCOC(=O)C1(CCOc2ccccc2)CCN(Cc2ccc(O)c(Cl)c2)CC1`, “inactive”.
In the case of `NC(=O)CCCSc1nc(N)nc(-c2c(Cl)cc3c4c(cccc24)COC3)n1`, the Potency result was “inactive”.
On the same count and under the same terms, the result for `CC(C)(C)[C@H](NC(=O)c1ccc(N)c(Cl)c1)C(=O)N1CCC[C@H]1C(=O)N[C@H](C#N)CC(=O)O` reads “inactive”; that for `CC(=O)O[C@@H]1C2=C(O)C(=O)[C@](C)(OC(C)=O)C(=O)C2=CO[C@@]12O[C@@H](C)CC[C@H]2OC(C)=O`, “inactive”.
`Oc1cccc(C2NC(=S)Nc3cccc(F)c32)c1` (stereo not drawn): the Potency result was “inactive”.
`Cc1[nH]c(/C=C2\C(=O)Nc3ccc(F)cc32)c(C)c1C(=O)NCCN1CCCC1`: the Potency entry was “inactive”.
In the case of `C/C=C/C=C/c1cc2c(C=O)c(O)c(CC=C(C)C)cc2o1`, the Potency was 17.8 µM (active).
As for `Cc1cc(-c2ncc(-c3cccnc3)cc2/C=C/c2ccccc2)cnc1-c1cccnc1`, the Potency result was “inactive”.
As for `CCCn1ncc(CN2CCCC(C(=O)c3cccc(OC(C)C)c3)C2)c1C` (stereo not drawn), the Potency result was “inactive”.
On to `C=C(C)C(=O)O[C@H]1[C@H]2C(=C)C(=O)O[C@@H]2C[C@@H](C)[C@@H]2O[C@@H]2C(=O)[C@](C)(O)[C@@H]1OC(=O)C(=C)C`, for which the Potency entry is “inactive”.
As for `COc1ccc(C#Cc2ccc(C(=O)N3CCC[C@@H](CO)C3)cc2)cc1`, the Potency entry is “inactive”.
In the case of `Cc1nc(C(=O)N2CCC[C@H]2Cc2nnc(-c3ccccc3)o2)c(-c2ccccc2F)s1`, the Potency result is “inactive”.
On to `CC1(C)CCCC2(C)C1C(=O)C=C(C(=O)O)C2(O)C(=O)O` (stereo not drawn), for which the Potency entry was “inactive”.
As to `NC(N)=NC(=O)c1cnn(-c2cccc3ncccc23)c1C1CC1`, the Potency result is “inactive”.
Regarding `CNc1cccc(CCOc2ccc3c(c2)CN(CC(F)(F)F)C(=O)[C@H](CC(=O)O)C3)n1`, the Potency result is “inactive”.
As to `Cc1ccc(CNc2ncnc3ccc(-c4ccc(CO)o4)cc23)o1`, the Potency entry was “inactive”.
Take `Cc1c(C(=O)Nc2ccc(N3CCC(N4CCOCC4)CC3)c(C#N)c2)cnn1-c1ccc(Cl)cc1`: the Potency result was “inactive”.
Take `CCCNCCc1ccc(NS(=O)(=O)c2ccc(OC(F)(F)F)cc2)cc1`: the Potency entry was “inactive”.
As for `CCn1c(=O)n([C@H]2CCCN(c3nccc(-c4cc5ccccc5o4)n3)C2)c2ccccc21`, the Potency result is “inactive”.
On the same count and under the same terms, the value for `COCC(=O)NC/C=C/c1ccc2ncnc(Nc3ccc(Oc4ccc(C)nc4)c(C)c3)c2c1` was “inactive”; that for `CN1CCN(c2ccc(OC(F)(F)F)c(Nc3ncc4c(n3)-c3c(c(C(N)=O)nn3CCO)CC4)c2)CC1` was “inactive”; that for `C=C1C(=O)O[C@@H]2C(OC(=O)/C(C)=C\C)/C(C)=C\C(=O)/C=C(\C)C[C@H](O)[C@@H]12` (stereo partly drawn) was “inactive”.
With `CCCCCCCCn1cc(CN(CC)CC)c2cc(-c3cnc(N)nc3)ccc21`, the Potency result is “inactive”.
Consider `N#CC(CCCN1CCC(O)(c2ccc(Cl)cc2)CC1)(c1ccccc1)c1ccccc1`, for which the Potency entry was “inactive”.
Regarding `CC(=O)O[C@@H]1[C@@H](O)[C@H](O[C@@H]2[C@@H](O)[C@@H](O)[C@H](O[C@H]3[C@H](O[C@H]4[C@H](O[C@H]5CC[C@@]6(C)C(CC[C@]7(C)C6CC=C6[C@@H]8CC(C)(C)CC[C@]8(C(=O)O)CC[C@]67C)[C@]5(C)CO)O[C@H](CO)[C@@H](O)[C@@H]4O)OC[C@@H](O)[C@@H]3O)O[C@H]2C)OC[C@H]1O` (stereo partly drawn), the Potency entry is “inactive”.
